# Measurements from PubChem BioAssay (NCATS).
# Inconclusive results are not listed. Active and inactive are the calls of the source. The call rests on the fitted dose curve; in most records, active means well fitted inhibition curve with a large enough effect in the repeat runs; inconclusive means weak or mixed curves; inactive means no such curve, though single readings can be large or run the other way.
# Molecular target: Cytochrome P450 2C9 (Homo sapiens) (UniProt P11712)
# Assay: Cytochrome P450 family 2 subfamily C member 9 (CYP2C9) small molecule antagonists: luciferase biochemical (cell-free) qHTS assay (AID 1645842); further: nearly all actives have a fitted effect of over 55% in size
# Conditions: P450-Glo CYP2C9 enzyme assay, luciferin luminescence; series mostly up to 57.4 µM; activity change, negative = inhibition: at the top concentration
# Outline: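 P450-Glo CYP2C9 system: proluciferin substrate with enzyme in mix containing 0.4% BSA, 10 min at room temperature, then NADPH regeneration solution added and incubated 1 h at 37C. Detection reagent stopped reaction; luminescence read after 20 min as RLU.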
# On the % scale 0 is the no-effect control and ±100 the full control effect; potency means the concentration at half of the fitted maximal effect.
# Chain of Cytochrome P450 2C9 (Homo sapiens) (P11712 whole entry, looked up): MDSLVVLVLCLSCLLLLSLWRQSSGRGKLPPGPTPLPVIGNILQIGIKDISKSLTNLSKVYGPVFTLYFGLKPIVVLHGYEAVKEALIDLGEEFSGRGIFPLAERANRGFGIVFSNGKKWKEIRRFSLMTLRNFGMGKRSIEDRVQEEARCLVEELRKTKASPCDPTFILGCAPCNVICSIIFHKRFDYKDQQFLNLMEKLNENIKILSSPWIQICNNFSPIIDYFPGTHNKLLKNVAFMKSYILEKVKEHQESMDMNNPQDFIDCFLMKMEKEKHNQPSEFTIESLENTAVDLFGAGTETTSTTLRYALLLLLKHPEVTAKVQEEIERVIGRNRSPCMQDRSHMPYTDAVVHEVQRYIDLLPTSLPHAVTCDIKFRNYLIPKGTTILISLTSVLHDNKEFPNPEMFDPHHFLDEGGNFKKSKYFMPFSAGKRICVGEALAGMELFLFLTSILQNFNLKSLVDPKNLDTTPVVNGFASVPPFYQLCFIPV
Structure (SMILES),Potency,"activity change, negative = inhibition"
CCN(CCNC(=O)Nc1ccccc1Br)c1cccc(C)c1,3.79 µM (active),–
CN(C)CCOc1cc(NS(=O)(=O)c2c(Cl)cc(C(F)(F)F)cc2Cl)ccc1Cl,8.49 µM (active),–
CN1CC(O)c2cc(N=NC(N)=O)c(O)cc21 (stereo not drawn),–,-2.9% (inactive)
CC[C@H](C(=O)Nc1ccccc1N1CCCC1)c1ccccc1,7.56 µM (active),–
CCCCCCCCCCCCCCCC(=O)OC/C=C(C)/C=C/C=C(C)/C=C/C1=C(C)CCCC1(C)C,13.5 µM (active),–
Cc1cc(-c2nc(-c3ccc(OC(F)(F)F)cc3)no2)nn1Cc1ccnc(N2CCN(C3CC3)CC2)c1,6.01 µM (active),–
CC(C)c1cc2c(N3CCN(C4=NCC(C)(C)S4)CC3)ncnc2s1,–,8.58% (inactive)
CC1=C(C(=O)Nc2cc(Cl)ccc2Cl)C(c2ccco2)C2=C(CCCC2=O)N1 (stereo not drawn),1.07 µM (active),–
C=CC(=O)N1CCCC(n2nc(-c3ccc(Oc4ccccc4)cc3)c3c(N)ncnc32)C1 (stereo not drawn),3.79 µM (active),–
O=C(N[C@H](Cc1cscn1)C(=O)N[C@@H](CC1CCCCC1)[C@@H](O)[C@@H](O)C1CC1)c1nc2ccccc2[nH]1,1.34 µM (active),–
CCOc1cccc(NC(=O)c2ccc(N3CCCC3)c(C(F)(F)F)c2)c1,–,-29.8% (inactive)
COc1ccc(S(=O)(=O)N2CCC[C@H]2C(=O)Nc2cc(C)cc(C)c2)cc1,0.674 µM (active),–
NS(=O)(=O)c1ccc(N2N=C(c3ccccc3)CC2c2ccccc2)cc1 (stereo not drawn),10.7 µM (active),–
O=S(=O)(O)Oc1ccc(C(c2ccc(OS(=O)(=O)O)cc2)c2ccccn2)cc1,–,2.28% (inactive)
O=C(Nc1ccccc1)N1CCC(Cc2cnc3ccccc3c2)CC1,12 µM (active),–
Cc1cccc(-c2[nH]ncc2-c2ccnc3ccccc23)n1,9.52 µM (active),–
O=[N+]([O-])c1ccc(Oc2ccc(N=C=S)cc2)cc1,16.9 µM (active),–
Fc1ccc(-c2nc(-c3c(F)cccc3F)[nH]c2-c2ccncc2)cc1,–,20% (inactive)
Cn1ncc(Cl)c1-c1cc(C(=O)N[C@H](CN)Cc2cccc(F)c2)sc1Cl,9.52 µM (active),–

Structure (SMILES),Potency,"activity change, negative = inhibition"
Fc1ccc(-c2nc(-c3ccccc3F)[nH]c2-c2ccncc2)cc1,1.69 µM (active),–
Cc1ccc(N2CCN(S(=O)(=O)N3CCCCC3)CC2)c(C)c1,0.849 µM (active),–
NC(=O)c1nc(Nc2ccccc2)sc1NC(=O)C1CCCCC1,0.601 µM (active),–
Cc1cc(C)cc(-c2cnc3cc(Cl)c(-c4cccc(O)c4)cc3c2OCCCN)c1,1.2 µM (active),–
CN[C@@H]1CCc2[nH]c3ccc(C(N)=O)cc3c2C1,–,-25% (inactive)
Cc1ccnc(NC(=O)C(C)c2cccc(C(=O)c3ccccc3)c2)c1 (stereo not drawn),10.7 µM (active),–
CCCc1ccc(OCC(=O)N(Cc2nc(-c3cccnc3)no2)C(C)C)cc1,2.13 µM (active),–
C=Cc1ccccc1,–,6.43% (inactive)
O=c1cc(N2CCOCC2)nc2c3ccccc3ccn12,15.1 µM (active),–
CCNc1nc(Nc2cc(F)c(C(=O)N3CCOCC3)cc2OC)ncc1C(F)(F)F,1.9 µM (active),–
O=S(=O)(c1ccc(Cl)cc1)N1CCN(c2ccnc3cc(Cl)ccc23)CC1,2.39 µM (active),–
CCCOc1ccc(S(=O)(=O)N2CCN(CCO)CC2)cc1-c1nc2c(CCC)cn(CC)c2c(=O)[nH]1,5.35 µM (active),–
CCC(=O)O,–,-15.4% (inactive)
COc1ccc(CN2CCN(C(=O)CCNC(=O)c3ccc(C(C)(C)C)cc3)CC2)cc1,8.49 µM (active),–
CCC(=O)Oc1ccc2c(c1)CC[C@@H]1[C@@H]2CC[C@]2(C)[C@@H](OC(=O)CC)CC[C@@H]12,15.1 µM (active),–
O=C1COc2nccc(-c3ccccc3F)c2CN1Cc1cc(C(F)(F)F)cc(C(F)(F)F)c1,21.3 µM (active),–
COc1ccc(S(=O)(=O)Nc2c(C)cc(C)cc2C)cc1,2.39 µM (active),–
O=C(C1CCCCC1)N(CCN1CCN(c2ccccc2O)CC1)c1ccccn1,12 µM (active),–
Fc1ccc(N2CCN(CCC3OCCc4ccccc43)CC2)cc1 (stereo not drawn),–,-7.95% (inactive)
